GPR151 ag – activators of human GPR151, primary screen, cell-based, PathHunter beta-arrestin, luminescence | G-protein coupled receptor 151 (Homo sapiens), Q8TDV0 | PathHunter beta-arrestin GPR151 cells | activation, % at 11.2 µM | 1% of 650,000 active | AID 1508602, 2020; in the data active means activation above about 4.9%;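 further: 0% = median of compound wells and 100% = cells with positive control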
MITF primary – MITF inhibitors, primary screen, biochemical, AlphaScreen, human; AID 1259374, 2018; Microphthalmia-associated transcription factor (Homo sapiens), O75030; AlphaScreen MITF homodimerization, bead proximity signal; inhibition, % at 2.6 µM; 0.91% of 650,000 active; in the data active means inhibition above about 50%;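 further: 0% = vehicle wells with protein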
Target sequence (O75030 whole entry, looked up): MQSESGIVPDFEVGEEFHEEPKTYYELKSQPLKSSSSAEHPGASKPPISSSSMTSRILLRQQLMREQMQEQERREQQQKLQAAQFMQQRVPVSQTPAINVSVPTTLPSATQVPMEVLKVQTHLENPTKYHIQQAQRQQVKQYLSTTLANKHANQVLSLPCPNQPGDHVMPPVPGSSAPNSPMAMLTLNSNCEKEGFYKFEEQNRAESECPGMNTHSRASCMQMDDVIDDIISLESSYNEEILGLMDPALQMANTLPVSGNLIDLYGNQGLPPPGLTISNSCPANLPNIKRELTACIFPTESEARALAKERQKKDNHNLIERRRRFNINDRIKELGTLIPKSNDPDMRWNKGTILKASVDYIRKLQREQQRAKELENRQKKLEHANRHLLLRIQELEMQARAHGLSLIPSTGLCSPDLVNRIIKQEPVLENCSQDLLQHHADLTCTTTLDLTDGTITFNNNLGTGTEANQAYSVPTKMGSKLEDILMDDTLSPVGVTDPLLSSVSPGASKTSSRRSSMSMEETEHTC
FBW7 activator – FBW7 E3 ligase activators, primary screen, biochemical, AlphaScreen, human. 0.13% of 650,000 active. F-box/WD repeat-containing protein 7 (Homo sapiens), Q969H0. normalized activity (activation), % at 26.1 µM. AID 1259310, 2017. AlphaScreen FBW7–phospho-cyclin E peptide binding, activator screen; in the data active means normalized activity above about 1.9%;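 further: purified mutant Fbw7 with reduced substrate affinity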
TEAD-YAP inh – TEAD-YAP interaction inhibition, primary screen, TEAD-YAP interaction inhibitor project, luminescence, HEK-TIYL cells. AID 1259422, 2018. inhibition, % at 9.12 µM. 1.4% of 640,000 active. TEAD-Gal4/YAP UAS-luciferase luminescence; in the data active means inhibition above about 32%;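 further: 0% = median of test compound wells and 100% = reference inhibitor wells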
GPR151 conf act – GPR151 activators, triplicate retest, confirmation, cell-based, PathHunter beta-arrestin, luminescence | activation, % at 11.2 µM | 6,700 tested, under 10 active | GPR151 PathHunter beta-arrestin cells, 90 min; % of EA-reagent control over plate median | shares compounds with GPR151 ag | AID 1508609, 2020;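 active means mean percent activation across replicates above the confirmation screen cutoff of 4.91%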
GPR119 ag – GPR119 activators in beta-arrestin cells, counter-screen for GPR151 activator project, cell-based, PathHunter beta-arrestin, luminescence, triplicate | 0.3% of 6,700 active | AID 1508611, 2020 | activation, % at 11.2 µM | shares compounds with GPR151 ag | 90 min; 0 = compound-well median, 100 = enzyme-acceptor control;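 active means mean percent activation in the counterscreen above 29.09%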;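 further: counterscreen on off-target GPR119 to flag nonselective hits from the GPR151 activator screen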
* = called active by the depositor; x = not tested or not shown. Rows were chosen to be rich in hits. Some 3.5% of all compounds tested hit in one or more screens of this group.

SMILES	GPR151 ag	MITF primary	FBW7 activator	TEAD-YAP inh	GPR151 conf act	GPR119 ag
CCC(=O)N1c2ccccc2-c2nnc(SC)nc2OC1c1ccc(OC)cc1 (stereo unspecified)	5.6*	0.5	1.1	-0.9	2.2	-8.8
O=C(Nc1c2c(nn1-c1ccc(F)cc1)CSC2)c1ccc(Br)o1	1.6	5.9	0.1	11.2	x	x
CC(C)N(CCNc1nc(N2CCC(N3CCOCC3)CC2)nc2c1ncn2C1CCCCC1)C(C)C	14.3*	9.7	-0.1	2.9	1.0	5.9
CSc1nc2[nH]c(=O)cc(O)c2s1	5.5*	4.6	0.2	-1.0	0.5	-2.4
COc1ccc(NC(=S)N(Cc2ccccc2F)C2CCCCC2)cc1	0.5	0.2	-0.1	-5.0	x	x
Nc1c2c(nc3c1CCC3)CCCC2	5.0*	19.3	0.3	-3.0	-0.2	-0.6
COC(=O)C1CCN(C(=O)CC(C)(C)C)CC1	6.1*	16.7	0.3	-2.5	1.5	3.3
CCOc1ccc(-n2c(C)cn3c4c(=O)n(CCC(C)C)c(=O)n(C)c4nc23)cc1	-1.0	-6.9	0.1	1.8	x	x
O=C(c1ccccc1)N(CSc1ccccc1)c1ccccc1	1.7	5.4	-0.1	5.6	x	x
CC(C(=O)Nc1nc2ccccc2s1)N1C(=O)c2ccccc2C1=O (stereo unspecified)	9.7*	2.3	-0.1	-7.0	0.7	-14.4
O=C(Nc1ccc(F)cc1)/C(Cl)=C/c1ccccc1	-3.4	7.0	0.7	-18.9	x	x
Cc1scc(C(=O)NN2CCOCC2)c1-c1ccccc1	1.4	-7.3	-0.1	1.8	x	x
CC(Oc1cccc(Cl)c1)C(=O)N/N=C/c1ccccc1O (stereo unspecified)	6.6*	5.3	0.4	7.9	0.4	2.4
COC(=O)C(CCSC)NC(=O)c1ccccc1F (stereo unspecified)	6.9*	11.1	0.6	-1.4	0.5	-4.2
O=C(c1ccccc1[N+](=O)[O-])N1CCN(Cc2ccc3c(c2)OCO3)CC1	0.3	-7.5	0.2	1.3	x	x
CCC(Br)C(=O)NCCc1ccc(OC)c(OC)c1 (stereo unspecified)	5.2*	0.4	-0.1	4.1	-0.7	9.0
Cc1ccccc1OCC(=O)N(C(C)C)C(C)C	8.9*	4.6	0.2	13.2	-0.4	6.7
COc1cccc(-n2cc(C(=O)NCCC(=O)Nc3ccc(OC)c(Cl)c3)c3ccccc3c2=O)c1	0.2	10.8	0.1	7.0	x	x
CC(C)n1cc(C=C2C(=O)NC(=S)NC2=O)c2ccccc21	3.6	3.5	-0.1	2.5	x	x
Nc1ccc(C(=O)Nc2nc3ccc(C(=O)N4CCOCC4)cc3s2)cc1	-1.3	-1.6	0.0	7.5	x	x
O=C(COc1ncnc2ccc(Br)cc12)Nc1ccc(F)c([N+](=O)[O-])c1	5.2*	6.2	0.0	-2.2	-0.9	-10.0
Cc1cc(C)n2nc(C(=O)Nc3ccc(Cl)cc3)nc2n1	-1.3	6.0	0.1	-22.9	x	x
CCOC(=O)CN1C(=O)Nc2ccc(Br)cc2C1c1ccccc1 (stereo unspecified)	0.5	13.7	0.6	7.4	x	x
CC1CCN(S(=O)(=O)c2coc(C(N)=O)c2)CC1	10.0*	-8.8	-0.1	-13.8	0.0	11.2
COc1ccc(C(C)(C)C)cc1NC(=O)COn1nnc2ccc(C(F)(F)F)cc21	5.1*	-8.5	0.1	14.8	-0.2	4.9
Cc1ccc(-c2nc(N3CCN(C)CC3)c3ccccc3n2)cc1	-0.6	12.3	-0.1	-5.8	x	x
O=C(Nc1ccc2ncccc2c1)c1ccco1	-0.6	-7.6	-0.1	-52.6	x	x
